Assays:
Settings in all cases: concentration: 1 μM, replicates: in singlicate; n = 1
CDKL5 = system: CDKL5
CHEK1 = system: CHEK1
CHEK2 = system: CHEK2
CIT = system: CIT
CLK1 = system: CLK1
CLK2 = system: CLK2
CLK3 = system: CLK3
CLK4 = system: CLK4
CSF1R-autoinhibited = system: CSF1R-autoinhibited
CSF1R = system: CSF1R
CSK = system: CSK
CSNK1A1L = system: CSNK1A1L
CSNK1A1 = system: CSNK1A1
CSNK1D = system: CSNK1D
CSNK1E = system: CSNK1E
CSNK1G1 = system: CSNK1G1
CSNK1G2 = system: CSNK1G2
CSNK1G3 = system: CSNK1G3
CSNK2A1 = system: CSNK2A1
CSNK2A2 = system: CSNK2A2
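Also: KINOMEscan kinase panel screen.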

COc1ccc(CSc2nnc(-c3ccc4c(c3)CCO4)o2)cc1
%Inh (CDKL5): 0%
%Inh (CHEK1): 0%
%Inh (CHEK2): 0%
%Inh (CIT): 0%
%Inh (CLK1): 64%
%Inh (CLK2): 28%
%Inh (CLK3): 0%
%Inh (CLK4): 81%
%Inh (CSF1R-autoinhibited): 10%
%Inh (CSF1R): 0%
%Inh (CSK): 0%
%Inh (CSNK1A1L): 3%
%Inh (CSNK1A1): 0%
%Inh (CSNK1D): 0%
%Inh (CSNK1E): 0%
%Inh (CSNK1G1): 0%
%Inh (CSNK1G2): 0%
%Inh (CSNK1G3): 0%
%Inh (CSNK2A1): 0%
%Inh (CSNK2A2): 0%

COc1cccc(CNC(=O)NC2CCN(c3ccnc(Nc4ccc(F)cc4)n3)C2)c1 (centres unmarked) [GSK1379723]
%Inh (CDKL5): 6%
%Inh (CHEK1): 5%
%Inh (CHEK2): 0%
%Inh (CIT): 19%
%Inh (CLK1): 19%
%Inh (CLK2): 0%
%Inh (CLK3): 0%
%Inh (CLK4): 8%
%Inh (CSF1R-autoinhibited): 10%
%Inh (CSF1R): 2%
%Inh (CSK): 0%
%Inh (CSNK1A1L): 21%
%Inh (CSNK1A1): 19%
%Inh (CSNK1D): 4%
%Inh (CSNK1E): 11%
%Inh (CSNK1G1): 0%
%Inh (CSNK1G2): 0%
%Inh (CSNK1G3): 16%
%Inh (CSNK2A1): 0%
%Inh (CSNK2A2): 2%

CC[C@@H]1CO[C@H](C(=O)Nc2ccccc2)CN1c1cc(-c2ccc3c(N)n[nH]c3c2)nc(NC)n1 [GSK2376236]
%Inh (CDKL5): 0%
%Inh (CHEK1): 2%
%Inh (CHEK2): 29%
%Inh (CIT): 98.5%
%Inh (CLK1): 37%
%Inh (CLK2): 0%
%Inh (CLK3): 7%
%Inh (CLK4): 0%
%Inh (CSF1R-autoinhibited): 0%
%Inh (CSF1R): 12%
%Inh (CSK): 0%
%Inh (CSNK1A1L): 4%
%Inh (CSNK1A1): 0%
%Inh (CSNK1D): 39%
%Inh (CSNK1E): 42%
%Inh (CSNK1G1): 7%
%Inh (CSNK1G2): 31%
%Inh (CSNK1G3): 39%
%Inh (CSNK2A1): 12%
%Inh (CSNK2A2): 10%

Cc1ccccc1Cn1ccn2c(=O)cc(N3CCOCC3)nc12 [GSK2269905]
%Inh (CDKL5): 3%
%Inh (CHEK1): 0%
%Inh (CHEK2): 0%
%Inh (CIT): 3%
%Inh (CLK1): 48%
%Inh (CLK2): 0%
%Inh (CLK3): 28%
%Inh (CLK4): 30%
%Inh (CSF1R-autoinhibited): 0%
%Inh (CSF1R): 26%
%Inh (CSK): 0%
%Inh (CSNK1A1L): 0%
%Inh (CSNK1A1): 0%
%Inh (CSNK1D): 4%
%Inh (CSNK1E): 28%
%Inh (CSNK1G1): 0%
%Inh (CSNK1G2): 0%
%Inh (CSNK1G3): 22%
%Inh (CSNK2A1): 0%
%Inh (CSNK2A2): 0%

O=C1NC(=O)C(c2ccc(Cl)cc2)=C1Nc1cccc(Cl)c1 [SB-317651]
%Inh (CDKL5): 0%
%Inh (CHEK1): 0%
%Inh (CHEK2): 0%
%Inh (CIT): 0%
%Inh (CLK1): 91.6%
%Inh (CLK2): 34%
%Inh (CLK3): 2%
%Inh (CLK4): 16%
%Inh (CSF1R-autoinhibited): 6%
%Inh (CSF1R): 13%
%Inh (CSK): 0%
%Inh (CSNK1A1L): 16%
%Inh (CSNK1A1): 22%
%Inh (CSNK1D): 0%
%Inh (CSNK1E): 0%
%Inh (CSNK1G1): 0%
%Inh (CSNK1G2): 0%
%Inh (CSNK1G3): 88%
%Inh (CSNK2A1): 0%
%Inh (CSNK2A2): 0%

Cn1cncc1-c1cc2c(Nc3ccc(OCc4ccccc4)cc3)ncnc2cn1 [GW281179]
%Inh (CDKL5): 1%
%Inh (CHEK1): 2%
%Inh (CHEK2): 0%
%Inh (CIT): 6%
%Inh (CLK1): 17%
%Inh (CLK2): 0%
%Inh (CLK3): 0%
%Inh (CLK4): 14%
%Inh (CSF1R-autoinhibited): 0%
%Inh (CSF1R): 0%
%Inh (CSK): 4%
%Inh (CSNK1A1L): 4%
%Inh (CSNK1A1): 0%
%Inh (CSNK1D): 19%
%Inh (CSNK1E): 24%
%Inh (CSNK1G1): 9%
%Inh (CSNK1G2): 0%
%Inh (CSNK1G3): 24%
%Inh (CSNK2A1): 0%
%Inh (CSNK2A2): 9%

COc1ccc(Nc2nccc(-c3ccc(NC(=O)c4cc5cc(F)ccc5[nH]4)cc3)n2)cc1 [GSK1229496]
%Inh (CDKL5): 0%
%Inh (CHEK1): 100%
%Inh (CHEK2): 26%
%Inh (CIT): 0%
%Inh (CLK1): 5%
%Inh (CLK2): 0%
%Inh (CLK3): 19%
%Inh (CLK4): 18%
%Inh (CSF1R-autoinhibited): 15%
%Inh (CSF1R): 0%
%Inh (CSK): 0%
%Inh (CSNK1A1L): 0%
%Inh (CSNK1A1): 0%
%Inh (CSNK1D): 0%
%Inh (CSNK1E): 21%
%Inh (CSNK1G1): 0%
%Inh (CSNK1G2): 0%
%Inh (CSNK1G3): 17%
%Inh (CSNK2A1): 0%
%Inh (CSNK2A2): 0%

— article PMC5540273 (PLoS ONE, 2017)
